# From PubChem BioAssay
# Hits are enriched below; roughly 18% of the tested compounds scored in any of these assays.
# Gal4-VP16 FLuc – Gal4-VP16 reporter inhibition counter-screen; 310,000 compounds, 3.5% hits; Potency, µM (top dose mostly 53.6 µM), for the others: at the highest dose activity, negative = inhibition, hits mostly inhibitors; Drosophila S2 Gal4-VP16 UAS-luciferase, luminescence, 20 h;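 further: Gal4-VP16 expression switched on by copper sulfate through the metallothionein promoter; potency means the concentration at half of the fitted maximal effect; nearly all actives have a fitted effect of over 50% in size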
# IL-1B inflam inh – inflammasome signaling inhibition, IL-1 beta readout; THP-1 LPS/ATP IL-1B secretion, AlphaLISA, 16 h; active compounds read low; 360,000 compounds, 4.7% hits; activity change, % at 57.5 µM; in the data active means activity change below about -50%; inconclusive means mostly about -30% to -49%
#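 THP-1 cells pretreated 1 hr with compounds (up to 57.5 uM final), then stimulated with LPS (250 ng/mL final) plus ATP (1.25 mM final); secreted IL-1B measured by AlphaLISA after 16 hr, decreased signal indicating inhibition.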
# LDHA block – blocks human lactate dehydrogenase A; purified LDHA, NADH/diaphorase-resazurin fluorescence; active compounds read low; AID 1347041; 480,000 compounds, 0.15% hits; activity change, % (values are at about 110 or 230 µM); P00338; in the data active means activity change below about -30%; inconclusive means mostly about -25% to -30%;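 further: plate controls were DMSO wells for no effect and wells without enzyme for full effect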
#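 Human LDH5 at 2 nM final in Tris HCl pH 7.4 with 0.06 mM NADH and 0.2 mM pyruvate, reacted 5 minutes at room temperature. Remaining NADH coupled via diaphorase/resazurin; resorufin fluorescence read at 0 and 20 minutes, normalized to enzyme-free and DMSO wells.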
# RORg inh – blocks mouse ROR gamma transcriptional activity | P51450 | Drosophila S2 Gal4-RORgamma UAS-luciferase reporter, 20 h | Potency, µM (highest dose often 53.6 µM), without a hit: at the top dose activity change, negative = inhibition, actives largely listed as inhibitors | 310,000 compounds, 5.4% hits; further: potency means the concentration at half of the fitted maximal effect; nearly all actives have a fitted effect of over 60% in size
# Target sequence (P51450 whole entry, looked up, the tested form may be a part): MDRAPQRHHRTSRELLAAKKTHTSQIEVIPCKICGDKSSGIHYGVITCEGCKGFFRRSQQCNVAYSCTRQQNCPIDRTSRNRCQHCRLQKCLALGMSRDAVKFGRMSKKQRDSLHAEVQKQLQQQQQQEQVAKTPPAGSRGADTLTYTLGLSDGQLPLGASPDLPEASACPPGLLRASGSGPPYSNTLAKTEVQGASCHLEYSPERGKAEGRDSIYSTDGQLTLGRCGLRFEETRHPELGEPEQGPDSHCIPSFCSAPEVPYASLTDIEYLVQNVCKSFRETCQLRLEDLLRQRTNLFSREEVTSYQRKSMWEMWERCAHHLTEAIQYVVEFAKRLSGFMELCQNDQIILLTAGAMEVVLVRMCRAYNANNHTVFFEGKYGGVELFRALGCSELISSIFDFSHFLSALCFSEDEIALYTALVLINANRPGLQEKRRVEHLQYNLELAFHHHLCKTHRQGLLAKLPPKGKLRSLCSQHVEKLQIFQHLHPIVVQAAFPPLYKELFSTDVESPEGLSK
#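 ROR gamma transcriptional activity was tracked as Gal4-UAS luciferase output in stably transfected Drosophila Schneider cells, with compound added 1 hr before 700 uM copper sulfate induction and a 20 hr ambient-temperature incubation.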
# DT40 TDP1 CPT – growth inhibition of DT40 Tdp1-/-;hTDP1 cells with camptothecin (screen for TDP1 inhibitors); chicken DT40 Tdp1-/-;hTDP1 cells + 20 nM CPT, ATP luminescence, 48 h; Potency, µM (series often up to 46.2 µM), for inactives: top-dose activity change, negative = growth inhibition, actives largely listed as inhibitors; 420,000 compounds, 12% hits; further: potency means the concentration at half of the fitted maximal effect; nearly all actives have a fitted effect of over 55% in size
#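 Cell growth measured by CellTiter-Glo luminescence after a minimum 48 h, 37 C compound exposure with 20 nM CPT in Tdp1-knockout DT40 cells stably expressing hTDP1, seeded 400/well; qHTS titration format.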
# TDP1 cell noCPT – qHTS for Inhibitors of human tyrosyl-DNA phosphodiesterase 1 (TDP1): qHTS in cells in absence of CPT. DT40 Tdp1-/- hTDP1 cells, no CPT, ATP luminescence, 48 h. Potency, µM (titrated, usually from 46.2 µM), for inactives: top-dose activity change, negative = growth inhibition, most hits filed as inhibitors. 420,000 compounds, 15% hits; further: potency means the concentration at half of the fitted maximal effect; nearly all actives have a fitted effect of over 55% in size
#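 Seeded 400 DT40-hTDP1 cells/well (vehicle DMSO, no 20 nM CPT); pinned compounds; ≥48 hr at 37 °C; CellTiter-Glo luminescence as viability measure.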
# An asterisk follows results filed as active; u = inconclusive; x = not tested or not shown. Unless noted, the call rests on the fitted dose curve; in most records, active means well fitted curve in the direction sought with a large enough effect; inconclusive means small, poorly fitted or top-dose-only effect, or another doubt; inactive means no such curve, though single readings can be large; an effect the other way counts as inactive or inconclusive. Unless noted, on the % scale 0 is the no-effect control and ±100 the full control effect.
SMILES,Gal4-VP16 FLuc,IL-1B inflam inh,LDHA block,RORg inh,DT40 TDP1 CPT,TDP1 cell noCPT
Nc1sccc1C(=O)N1CCN(c2ccccc2)CC1,x,-7,-2,x,18µM*,16µM*
O=C(Nc1ccc2oc(-c3ccc(Cl)c(Cl)c3)nc2c1)c1ncn[nH]1,-13%,10,-7,0%,5.2µM*,5.2µM*
CNC(=S)N/N=C/c1cc(Br)cc(Br)c1O,3.2µM*,0,-6,3.2µM*,u,u
S=C1NCN(CCc2ccccc2)CN1Cc1ccccc1,3%,-2,-11,5%,u,u
Cc1ccc(S(=O)(=O)N(CC(N)=O)Cc2c(F)cccc2Cl)cc1,x,x,0,x,x,x
COc1ccc(OC)c(C2CC(=O)NC(SC)=C2C#N)c1 (stereo unspecified),-2%,-1,1,-24%,-18%,1%
CCn1cc(S(=O)(=O)c2ccc(OC)cc2)c(=O)c2cc(F)c(N3CCN(C)CC3)cc21,-6%,5,-8,-20%,3%,11%
CC1(C)CC(=O)C(C=Nc2cccnc2/N=C/C2=C(O)CC(C)(C)CC2=O)=C(O)C1,-13%,-10,3,10µM*,4.6µM*,u
CCN1C(=O)[C@@H]2[C@@H](c3ccc(SC4CCCCC4)c(OC)c3)N3CCCC[C@@]3(C(=O)OC)[C@@H]2C1=O,x,u,4,x,21µM*,u
COc1cc2ccccc2cc1C(=O)Nc1ccc2oc(-c3ccccc3)nc2c1,x,x,1,x,16µM*,16µM*
CC1(C)Cc2c(sc3c2C2=NCCN2C=N3)CS1,-2%,1,5,-3%,-26%,16µM*
CCOC(=O)C1=C(C)N(C)C(=O)N(C)C1c1cccc(Br)c1 (stereo unspecified),x,x,4,x,x,x
COc1ccc(Cl)cc1NC(=O)c1cc(-c2ccccc2)on1,-2%,8,-2,-8%,-18%,-13%
CCNc1c(NS(=O)(=O)c2ccc(F)c(C)c2)c(=O)oc2ccccc12,x,x,-9,x,x,x
COc1cc2c(cc1OC)CN(CC(=O)Nc1ccc(C)cc1)CC2,-4%,0,4,-12%,-29%,-23%
CCCn1c(=O)c(C(=O)NCc2ccccc2)c(O)c2ccccc21,3%,74,-2,-23%,u,u
Cn1cc([N+](=O)[O-])c(C(=O)Nc2ccc(-c3nc4ccccc4o3)cc2)n1,-5%,-86*,-4,-13%,-5%,-12%
CCOc1cc(C)c(-c2onc(C(F)(F)F)c2-c2csc(C)n2)c(O)c1,11µM*,-55*,3,12%,u,u
Cc1sc2ncn(CCC(=O)NCc3ccccc3CN(C)C)c(=O)c2c1C,x,x,-4,x,x,x
COCCn1c(COc2ccc(OC)cc2)nc2ccccc21,4%,-11,-9,-29%,u,u
O=C(NCc1cccc(C(F)(F)F)c1)c1ccc2c(c1)CCC2,x,x,7,x,x,x
Cc1oc2ccc(O)cc2c1C(=O)c1ccc([N+](=O)[O-])cc1,12%,u,-7,u,21µM*,13µM*
O=C(c1ccco1)N1N=C(c2cccs2)CC1c1ccccc1O (stereo unspecified),-15%,-12,-8,1%,18µM*,21µM*
Cc1onc(-c2ccccc2Cl)c1C(=O)c1ccccc1,-12%,x,-5,-16%,-9%,u
COc1ccc(/C=N/NC(=O)c2nn(-c3ccc(Cl)cc3)c(=O)c3c(N)scc23)cc1,2%,-1,15,-13%,5.8µM*,2.6µM*
SMILES,Gal4-VP16 FLuc,IL-1B inflam inh,LDHA block,RORg inh,DT40 TDP1 CPT,TDP1 cell noCPT
CCOC(=O)c1ccc(N=c2sc(C(=O)OC)cc(=O)n2Cc2ccc3c(c2)OCO3)cc1,0%,-4,0,u,6.5µM*,6.5µM*
Cn1nc(C(=O)N2CCSCC2)c2ccccc2c1=O,x,x,7,x,x,x
C=CCOc1ccccc1/C=N/NC(=O)Cc1ccc(C)cc1,u,7,-2,11µM*,-13%,u
COc1ccc(-c2csc(NC(=O)Cc3ccccc3F)n2)cc1OC,8%,-64*,4,26%,u,26µM*
Cc1cccn2cc(-c3cccc(S(=O)(=O)N4CC(C)OC(C)C4)c3)nc12 (stereo unspecified),2%,45,-3,-29%,u,u
O=C(Oc1ccc2c(=O)c(-c3ccccc3)coc2c1)c1cccs1,x,x,-2,x,x,x
CSc1ccc(Cl)c(C(=O)Oc2cccc(Cl)c2Cl)c1,x,x,-8,x,x,x
COC(=O)c1c(C)nn(-c2ccc(F)c(Cl)c2)c1-c1cc(C)on1,-16%,-3,-8,9%,12µM*,5.2µM*
O=C(COC(=O)c1cnccn1)c1ccc(Cl)c([N+](=O)[O-])c1,-19%,-60*,-11,-10%,u,u
CCOC(=O)c1sc(-c2cccc(C(F)(F)F)c2)nc1O,-18%,-5,1,34%,u,21µM*
CC(C)CC#Cc1ccc2c(c1)O[C@H](CN(C)C(=O)Cc1ccncc1)[C@H](C)CN([C@H](C)CO)S2(=O)=O,x,-28,10,x,u,26µM*
O=C(O)c1cc2ccc(O)cc2oc1=O,x,-3,0,x,5%,-27%
COc1ccc(C#CC2=CC(=O)CC(C)(C)C2)cc1,x,0,-5,x,u,u
Cc1ccc(C(=O)OCC(=O)NCc2ccccc2)cc1S(=O)(=O)N1CCCCC1,x,-17,-2,x,15µM*,u
Cc1ccccc1C(=O)NNC(=S)NC(=O)c1cccnc1,u,37,-6,11µM*,u,u
O=C(CCSc1nc(Cl)nc2nc[nH]c12)NCc1cccc(Cl)c1,x,x,-5,x,x,x
CCN(CC)CCC(c1ccc(OC)cc1)c1c(O)cc(OC)cc1OC (stereo unspecified),-6%,-19,0,-3%,21µM*,u
CCCc1cc(=O)oc2c(C)c(OCC(=O)c3ccc(OC)cc3)ccc12,x,x,-4,x,x,x
Cc1cc(C=C2C(=O)c3ccccc3C2=O)c(C)n1C,14%,-8,-3,u,-18%,u
CCC(=O)NC(c1ccc(C)cc1)c1cc([N+](=O)[O-])c2cccnc2c1O (stereo unspecified),2.8µM*,42,1,2.5µM*,u,21µM*
S=C(NCCc1ccc(Cl)cc1)Nc1ccc(Nc2ccccc2)cc1,x,x,1,x,x,x
O=C(Nc1oc2ccc(Cl)cc2c(=O)c1-c1ccccc1)c1cccs1,x,x,10,x,x,x
C[C@@]12C(=O)N(c3ccc(Cl)cc3)C(=O)N1[C@@H]1c3ccccc3OC[C@@H]1[C@H]2c1ccccc1,x,7,-8,x,u,u
